Test results as given in ChEMBL document CHEMBL3988442, “University of Dundee, Small-Polar-MMV Screening Library” (2021).
“And” between values parts separate entries of the source, which are not always exact repeats. Equal entries are not always repeated. The whole screen tested about 34,000 compounds, of which about 290 (0.85%) showed an effect of 50% or more. The sample holds strong results, similar compounds and a random draw of the others, so the mix is not that of the screen.

Test system: Plasmodium falciparum
Assay: Plasmodium falciparum sporozoite viability assay
Type: functional, organism-based
Design: scale not given: in the data most compounds retested in dose-response had high values

Row | SMILES | Percent Effect (10 mM as filed; unlikely as a test dose) | Percent Effect
1 | Cc1ccc(Nc2nccc(C3CN(C(C)C)C3)n2)nc1 | – | 10.21%
2 | Cc1ccccc1C(C(=O)O)N(C)CC1CCOCC1 (configuration not stated) | – | -26.36%
3 | CCc1nc(CN2CCCN(Cc3cnn(C)c3)CC2)no1 | – | -9.563%
4 | COc1ncnc(N(C)C)c1NC(=O)c1cscc1C | – | -11.09%
5 | CC(C)n1nc2c(cc1=O)CN(c1nc3ccccc3s1)CC2 | 66.67% and 52.43% and 41.91% | –
6 | O=C(COc1coc(CN2CCOCC2)cc1=O)c1ccc(Cl)cc1 | – | -1.015%
7 | Cl.Cn1ncc2c1CCCC2NCc1cccc(F)c1 (configuration not stated) | – | -6.761%
8 | Cc1cc(C)n(C2CN(CC(=O)N(C)Cc3ccc(C)o3)C2)n1 | – | -8.906%
9 | Cn1ncc2c1CCCC2NCc1cccnc1 (configuration not stated) | – | 6.267%
10 | Cc1nc[nH]c1CN1CCCC12CCN(c1nc3ccccc3s1)CC2 | 73.34% and 82.13% | –
11 | CCOc1cc(/C=C/c2ncc(C(=O)O)s2)cc(Br)c1OC | – | 6.645%
12 | c1csc(-c2nc(CN3CCOC(Cn4cncn4)C3)cs2)c1 (configuration not stated) | 44.25% and 56.8% and 40.33% | –
13 | CCCNCc1ccc(OCc2ccc3c(c2)OCCO3)cc1.Cl | -30.54% and -21.42% | –
14 | CCC(=O)NC1CCCN(C(=O)Nc2cc(-c3ccccc3)on2)C1 (configuration not stated) | 86.86% and 95.97% | –
15 | CN(Cc1ccccc1)C(=O)CCNc1ncccc1C#N | – | -0.1304%
16 | Cc1cncnc1C1CCN(CC2CC2)CC1 | – | 1.471%
17 | Cn1ccc(C(=O)N2CCCC2c2[nH]ncc2C(N)=O)n1 (configuration not stated) | – | 3.652%
18 | CCC(=O)N1CCCC(c2nc(N(C)C)ncc2-c2ccc(F)cc2)C1 (configuration not stated) | – | 2.091%
19 | COc1cccc(-n2cc(CN(C)C(=O)c3cc[nH]n3)cn2)c1 | -69.36% and -66.93% | –
20 | CCN(C(=O)c1cnc(-c2ccc3c(c2)OCO3)s1)C1CC1 | -15.93% and -34.81% | –
21 | CN1CCC(c2cccc(NCc3nccn3C)n2)CC1 | 4.151% and -3.748% and -15.94% | –
22 | CCN(CC)CCCNc1nc(C)nc2c1CCN(C)C2.O=C(O)CC(O)(CC(=O)O)C(=O)O | – | 7.039%

Row | SMILES | Percent Effect (10 mM as filed; unlikely as a test dose) | Percent Effect
23 | CC(=O)N1Cc2ccccc2C[C@H]1C(=O)Nc1ccccn1 | 80.79% and 67.33% | –
24 | CCOc1ccc(Cl)cc1CCNC(=O)Cn1nc(C)ccc1=O | – | -8.218%
25 | Cc1noc(CNc2ccc(C(=O)N3CCCC(C)C3)cc2C)n1 (configuration not stated) | 12% and 12.75% and 4.849% | –
26 | COc1cc(N[C@@H](Cc2ccccc2)C(N)=O)ncn1 | – | 10.88%
27 | CCOc1ncccc1C(=O)N1CCCC1Cn1nc(C)cc1C (configuration not stated) | – | -1.877%
28 | CN(C)c1ncc(-c2ccc(F)cc2)c(C2CNCCO2)n1.Cl (configuration not stated) | – | 8.117%
29 | Cc1nc(C)n(CC2CCCN(Cc3ccccc3C#N)C2)n1 (configuration not stated) | – | 4.939%
30 | CN1CCCN(C(=O)NCc2cccnc2-n2cccn2)CC1 | – | -0.7887%
31 | CCC(CC)c1nnc(NC(=O)N2CCCC(NC(C)=O)C2)s1 (configuration not stated) | 78.77% and 70.93% | –
32 | Cc1cnccc1-n1nc(C(C)C)nc1CCN(C)S(C)(=O)=O | -20.65% and -22.07% | –
33 | Cc1cnn(CC2CCCCN2Cc2nc(N)c3ccccc3n2)c1 (configuration not stated) | 41.2% and 50.14% and 52.23% | –
34 | Cc1csc(NC(=O)c2cnc(C3CCCN(C)C3)cn2)n1 (configuration not stated) | 50.33% and 85.32% and 71.26% | –
35 | Cl.OC1(c2ccc(F)cc2)CCN(Cc2ccccc2N2CCCC2)CC1 | – | 10.2%
36 | O=C(C1CCOCC1)N1CCc2ncc(CN3CCCCC3)n2CC1 | – | -3.866%
37 | CN(C)CCNC(=O)c1cc(-c2cnc(N(C)C)nc2)cn1CC1CC1 | – | 2.417%
38 | O=C(NC1CCCCC1)NC1CCCc2c1cnn2CCO (configuration not stated) | -11.63% and -7.35% and -4.902% | –
39 | O=C(NCCNc1cc(N2CCCC2)cnn1)Nc1ccccc1F | 88.21% and 92.16% | –
40 | Cc1cccc(NC(=O)c2sccc2C)n1 | – | 7.103%
41 | CC(C)N(C)S(=O)(=O)c1ccc2c(c1)CCN(C(=O)c1cnccn1)C2 | – | -1.97%
42 | CC[S+]([O-])CCc1nc(CC(C)C)nn1-c1ccc2c(c1)OCCO2 (configuration not stated) | 61.59% and 54.31% | –
43 | COc1ccc2cc(C(=O)N3CCCC3Cn3cc(C)cn3)[nH]c2c1 (configuration not stated) | – | -1.066%
44 | O=S(=O)(c1ccccc1)N1CC[C@]2(C[C@@H](OCC3CC3)CO2)C1 | – | -7.967%

Row | SMILES | Percent Effect (10 mM as filed; unlikely as a test dose) | Percent Effect
45 | Cl.O=C(NCC(F)F)c1cnc(C2CCCN2)cn1 (configuration not stated) | – | 6.016%
46 | Cn1cnc2c1CCN(Cc1csc(-c3ccccc3F)n1)C2 | 76.94% and 88.44% and 75.64% | –
47 | Cl.c1ccc(-c2ccc(C3CNCCO3)nc2)cc1 (configuration not stated) | 93.99% and 69.13% and 81.53% | –
48 | CC(=O)NC1CCCN(C(=O)Nc2cnc3c(cnn3C(C)C)c2)C1 (configuration not stated) | – | -3.926%
49 | CCC(=O)N1CCCC1(C)c1nc(C)no1 (configuration not stated) | – | 15.01%
50 | Cc1cc(C)n(C(=O)Cn2nc(C)c(I)c2C)n1 | – | -1.053%
51 | CCOc1ncccc1NC(=O)Nc1c(C)nn(C(C)C)c1C | – | 2.999%
52 | Cc1cc(C)n(CC2CCCN2CC(=O)NC2CCOCC2)n1 (configuration not stated) | – | -10.14%
53 | CCn1c(C)nc2cc(NC(=O)C3CN(C(C)=O)C3)ccc21 | – | -0.5895%
54 | Cc1csc(NC(=O)[C@@H]2C[C@H]3[C@H](CCN3c3ncccn3)O2)n1.O=C(O)C(F)(F)F | – | 2.312%
55 | Cc1nccn1CCCC(=O)N1CCCC(c2noc(C(C)C)n2)C1 (configuration not stated) | – | 1.926%
56 | CCn1ncc2c1CCCC2NCc1cscn1 (configuration not stated) | -18.21% and -26.49% | –
57 | COc1ccc(-c2noc(-c3ccc(N4CCC[C@H]4CO)nc3)n2)cc1 | 49.77% and 66.78% and 41.57% | –
58 | O=C(Nc1cccnc1)[C@H]1C[C@H]2OCC[C@H]2N(C(=O)c2ccsc2)C1.O=C(O)C(F)(F)F | – | -9.732%
59 | COCCN(C)c1ccc(NCc2cscn2)nc1 | 95.11% and 93.26% | –
60 | Cc1ccnc(NC(=O)c2[nH]nc(C(C)C)c2Br)c1 | 109% and 104.4% and 105.9% | –
61 | NC(=O)c1cn[nH]c1C1CCCN1C(=O)c1ccccc1 (configuration not stated) | – | -3.133%
62 | CNC(=O)Cc1ccc(NC(=O)NC(C)C(C)C)cc1 (configuration not stated) | -4.587% and -4.397% and -12.09% | –
63 | CN(CC(=O)NCc1ccco1)Cc1nc2c(s1)CCCC2 | 18.7% and 19.42% | –
64 | CC(C)c1nnc(NC(=O)NC2CCN(Cc3ccccc3)C2)s1 (configuration not stated) | – | 14.49%
65 | COc1cc(CCC(=O)N2CCC(c3cc4ncc(C)nc4[nH]3)C2)on1 (configuration not stated) | – | 3.144%
66 | c1csc(-c2noc(CN3CCCCC3Cn3cccn3)n2)c1 (configuration not stated) | 24.36% and 19.77% and 16.14% | –

Row | SMILES | Percent Effect (10 mM as filed; unlikely as a test dose) | Percent Effect
67 | CNc1nc2c(s1)C(=O)CN(C(=O)[C@@H](N)Cc1cccc(OC)c1)C2 | – | -10.92%
68 | C[C@]1(O)CN(CCO)CC[C@@H]1Oc1cccc(F)c1 | – | 17.57%
69 | CCOC(=O)C1CCN(C(=O)c2cnn(-c3ccc(C)cc3)c2N)CC1 | – | -31.22%
70 | Cc1c(C)n2c(SCC(=O)N3CCCCCC3)nnc2[nH]c1=O | -20.75% and -26.48% | –
71 | CCc1ccc(-c2cc(C(F)(F)F)nc(N3CCC(N)CC3)n2)cc1 | 67.54% and 55.39% | –
72 | CC(=O)N1CCN(c2ccc3ccc(C(=O)NC4CCCC4)cn23)CC1 | – | -4.944%
73 | CC(C)Nc1nc(O)cc(C2CC(=O)N(Cc3ccccn3)C2)n1.Cl (configuration not stated) | – | 10.31%
74 | O=C(c1ccc(C2CCCO2)s1)N1Cc2ccccc2C1 (configuration not stated) | -3.474% and -5.294% and -6.784% | –
75 | CNc1nc(N2C[C@H](NC(=O)CCOC)[C@@H](C3CC3)C2)nc2c1CCC2 | -17.73% and -19.53% | –
76 | COc1cccc(O[C@H]2CCN(c3nc(C)cc(C)n3)CC[C@@H]2O)c1 | – | 11.61%
77 | COCCC(=O)N[C@H]1CN(c2nc(C)c3c(n2)CCCC3)C[C@@H]1C1CC1 | 37.56% and 25.17% | –
78 | O=C(NC1CCCC1)C1Cc2nc(-c3ccsc3)sc2N1CC1CC1 (configuration not stated) | 9.544% and 5.829% and 5.902% | –
79 | Cc1ccnc(NC(=O)C2(n3cnnn3)CCCCC2)c1 | – | -7.357%
80 | CN(C)CCCn1cnc2cc(NC(=O)c3n[nH]c4c3CCC4)ccc21 | -35.39% and -25.92% | –
81 | CCc1nnc(CN2CCOC(Cn3cccn3)C2)o1 (configuration not stated) | – | 11.86%
82 | CC(=O)c1cnc(N(C)Cc2cnc3ccccc3n2)nc1C | -14.78% and -20.36% | –
83 | COCC(NC(=O)c1cn2ccsc2n1)c1ccnn1C (configuration not stated) | – | 0.7162%
84 | CC(=O)N1CCCC1c1ccc(C(=O)N2CCOCC2)s1 (configuration not stated) | – | 9.227%
85 | c1cc(-c2cncnc2)cc(-c2ccn(CC3CCNC3)n2)c1 (configuration not stated) | -11.99% and -9.692% and -21.27% | –
86 | c1cc2c(cc1CN(Cc1nc(C3CC3)no1)C1CCCC1)OCO2 | 12.71% and 9.481% and -1.226% | –
87 | COc1ccc2c(c1)C(=O)NC1(CC2)CCN(Cc2ccncc2)C1 (configuration not stated) | – | 11.06%
